Test results reported in PubChem BioAssay (Tox21).
A number with no mark means an inactive call. Inconclusive results are not listed. Where a call stands in place of a potency, no number is given. Activity calls are given as the source filed them. Unless noted, calls come from the whole dose curve; as a rule, active = well fitted curve in the direction sought with a large enough effect in the repeat runs; inconclusive = weak or mixed curves; inactive = no such curve, though single readings can be large; an effect the other way counts as inactive or inconclusive.

Tests used:
[1] = molecular target: Nuclear receptor subfamily 1 group I member 3 (Homo sapiens) (UniProt Q14994); assay: qHTS assay to identify small molecule antagonists of the constitutive androstane receptor (CAR) signaling pathway (AID 1224838);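 note: HepG2 cells stably expressing hCAR with CYP2B6 luciferase reporter stimulated by CITCO; nearly all actives have a fitted effect of over 40% in size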
Summary of the method: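 Antagonist mode used CITCO at a final 50 nM to activate CAR in human hepatoma HepG2 cells carrying stable hCAR and a 2.2 kb CYP2B6 promoter-luciferase construct. Compounds were tested at 15 concentrations over 24 h, with luminescence as the end point.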

[2] = molecular target: Nuclear receptor subfamily 1 group I member 3 (Homo sapiens) (UniProt Q14994); assay: qHTS assay to identify small molecule agonists of the constitutive androstane receptor (CAR) signaling pathway (AID 1224839); note: nearly all actives have a fitted effect of over 15% in size; note: potency is the fitted concentration of half-maximal effect
Summary of the method: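 Luminescence read-out (ONE-Glo, 30 min, room temperature) from double-stable HepG2-CYP2B6-hCAR cells exposed 24 h to 15-point compound series in presence of 0.75 uM PK11195 final.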

[3] = molecular target: Thyrotropin receptor (Homo sapiens) (UniProt P16473); assay: qHTS assay to identify small molecule agonists of the thyroid stimulating hormone receptor (TSHR) signaling pathway (AID 1224843; calls by dose curve; note: nearly all actives have a fitted effect of over 45% in size)
Summary of the method: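 Agonist activity read as cAMP rise via d2/cryptate HTRF competition, 1 h room-temperature detection, in HEK293 cells expressing TSHR. Fifteen-point titrations, each run in triplicate, with a 30 min room-temperature incubation beforehand.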

[4] = qHTS assay to identify small molecule agonists of H2AX - cell viability counter screen (AID 1224847; calls by dose curve; note: nearly all actives have a fitted effect of over 30% in size; note: potency is the fitted concentration of half-maximal effect)
Summary of the method: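 CHO-K1 wt, 1000 cells/well, o/n 37C; cpds 15 conc, 3 h 37C, 0.76% DMSO; CellTiter-Glo, 30 min RT, luminescence.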

[5] = qHTS RealTime-Glo MT Cell Viability Assay in HepG2 cells - 24 hour (AID 1224867); note: nearly all actives have a fitted effect of over 50% in size
Summary of the method: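 HepG2 cells (600/well) were dispensed with RealTime-Glo reagents, incubated 5 h at 37 °C, then treated with compounds in DMSO for up to 40 h. Nonlytic NanoLuc luminescence reflecting viable cells was read at each stated time point.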

[6] = qHTS RealTime-Glo MT Cell Viability Assay in HEK293 cells - 32 hour (AID 1224868); note: nearly all actives have a fitted effect of over 50% in size; note: potency is the fitted concentration of half-maximal effect
Summary of the method: (§1)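 HEK293 cells seeded with NanoLuc/prosubstrate reagent, rested 5 h at 37 C, then dosed and kept at 37 C up to 40 h. Nonlytic real-time luminescence from viable cells read at 0, 8, 16, 24, 32 and 40 h.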

[7] = A CellTox Green Cytotoxicity Assay to monitor cytotoxicity in HEK293 cells - 0 hour (AID 1224869); note: nearly all actives have a fitted effect of over 50% in size
Summary of the method: (§2)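 Cells (HEK293, 600/well) and dye reagent are dispensed together. After 5 h at 37 C, 23 nL compound is pinned in. Plates stay at 37 C for 40 h with fluorescence read at 0h, 8h, 16h, 24h, 32h and 40h.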

[8] = qHTS RealTime-Glo MT Cell Viability Assay in HepG2 cells - 40 hour (AID 1224870); note: nearly all actives have a fitted effect of over 50% in size; note: potency is the fitted concentration of half-maximal effect
Summary of the method: (§3)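 Real-time viability: cells seeded at 600 per well together with NanoLuc and cell-permeant prosubstrate, compounds added after 5 h incubation. Luminescence tracked at 0, 8, 16, 24, 32 and 40 h of exposure.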

[9] = A CellTox Green Cytotoxicity Assay to monitor cytotoxicity in HEK293 cells - 40 hour (AID 1224871); note: nearly all actives have a fitted effect of over 45% in size; note: potency is the fitted concentration of half-maximal effect
Summary of the method: as §2

[10] = qHTS RealTime-Glo MT Cell Viability Assay in HepG2 cells - 8 hour (AID 1224873); note: nearly all actives have a fitted effect of over 55% in size; note: potency is the fitted concentration of half-maximal effect
Summary of the method: as §3

[11] = qHTS assay to identify small molecule antagonists of the constitutive androstane receptor (CAR) signaling pathway - cell viability counter screen (AID 1224837); note: nearly all actives have a fitted effect of over 45% in size
Summary of the method: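 Viability was measured with CellTiter-Fluor in a HepG2 line carrying stably transfected hCAR and a CYP2B6-2.2kb construct. Cells were exposed for 23 hr at 37 C to 15 compound concentrations with 50 nM CITCO as agonist.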

[12] = qHTS assay to identify small molecule agonists of the hypoxia (HIF-1) signaling pathway - cell viability counter screen (AID 1224844; calls by dose curve; note: nearly all actives have a fitted effect of over 50% in size)
Summary of the method: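 Cytotoxicity was measured in parallel with the HRE-driven beta-lactamase readout: after 17 hrs of compound exposure at 37C, HRE-bla ME-180 cells received CellTiter-Glo and luminescence was recorded 30 min later.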

[13] = qHTS assay to identify small molecule agonists of H2AX (AID 1224845; active = well fitted activation curve with a large enough effect in the signal ratio in the repeat runs, not every such curve was filed as active; the % refers to the signal ratio; note: potency is the fitted concentration of half-maximal effect)
Summary of the method: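 Phospho-H2AX Ser139 measured by HTRF (ex 320 nm; em 665 and 620 nm) after 24 hr antibody incubation. Compounds, 15 concentrations, 0.76% DMSO, were applied to CHO-K1 cells for 3hr at 37C before lysis.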

[14] = qHTS assay to identify small molecule agonists of the hypoxia (HIF-1) signaling pathway (AID 1224846; active = well fitted activation curve with a large enough effect in the signal ratio in the repeat runs, not every such curve was filed as active; the % refers to the signal ratio)
Summary of the method: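 Compounds from the Tox21 10K library, dissolved in DMSO, are tested for induction of a hypoxia response element–controlled beta-lactamase reporter in ME-180 cells. Exposure lasts 17 hrs at 37C after a 5 hr settling period, followed by CCF4-AM FRET substrate.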

[15] = qHTS RealTime-Glo MT Cell Viability Assay in HEK293 cells - 16 hour (AID 1224872); note: nearly all actives have a fitted effect of over 50% in size; note: potency is the fitted concentration of half-maximal effect
Summary of the method: as §1

[16] = qHTS assay to identify small molecule antagonists of the estrogen related receptor signaling pathway with the pleiotropic PPARgamma coactivator (PGC) from Tox21 10K library - cell viability counter screen (AID 1224840; active = well fitted cell-killing curve with a large enough effect in the repeat runs, not every such curve was filed as active; note: nearly all actives have a fitted effect of over 40% in size)
Summary of the method: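 Multiplexed viability counter screen in the PGC/ERR cell line: cells treated with DMSO-dissolved compounds for 17.5 hours at 37 C, then viability measured as CellTiter-Fluor fluorescence.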

[17] = qHTS assay to identify small molecule antagonists of the estrogen related receptor signaling pathway with the pleiotropic PPARgamma coactivator (PGC) from Tox21 10K library (AID 1224841; call rule not given here)
Summary of the method: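 Steps: plate 2,000 PGC/ERR cells per well; incubate 6 h at 37 C with 5% CO2; transfer compounds from DMSO stocks by pin tool; incubate 18 h at 37 C; add One-Glo; measure luminescence 30 min later.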

[18] = qHTS assay to identify small molecule antagonists of the estrogen related receptor (ERR) signaling pathway from Tox21 library (AID 1224848); note: nearly all actives have a fitted effect of over 50% in size; note: potency is the fitted concentration of half-maximal effect
Summary of the method: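 Luciferase luminescence (ONE-Glo, 30 min room temperature) was the read-out. Cells of the NTP-supplied ERR line, 2,000 per well, were given 6 h at 37 C before compound addition in DMSO and 18 h exposure at 37 C.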

[19] = qHTS assay to identify small molecule agonists of the estrogen related receptor (ERR) signaling pathway from Tox21 library (AID 1224849; calls by dose curve; note: nearly all actives have a fitted effect of over 15% in size); conditions: ERR reporter cell line, ONE-Glo luciferase, 18 h; at 92.4 µM (top of the series) unless noted
Summary of the method: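 Cells carrying the ERR reporter were plated and allowed to settle for 6 h, exposed to library compounds for 18 h at 37 C, then lysed with ONE-Glo and luminescence measured.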

[20] = qHTS assay to identify small molecule agonists of the estrogen related receptor signaling pathway with the pleiotropic PPARgamma coactivator (PGC) from Tox21 10K library (AID 1224842); note: nearly all actives have a fitted effect of over 15% in size
Summary of the method: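 Luminescence from One-Glo (30 min, room temperature) measured after PGC/ERR cells had 18 h at 37 C with pinned compound (23 nL in DMSO). Cells had been seeded at 2,000 per well and pre-incubated 6 h.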

Thyrotropin receptor (Homo sapiens), sequence (P16473 whole entry, looked up): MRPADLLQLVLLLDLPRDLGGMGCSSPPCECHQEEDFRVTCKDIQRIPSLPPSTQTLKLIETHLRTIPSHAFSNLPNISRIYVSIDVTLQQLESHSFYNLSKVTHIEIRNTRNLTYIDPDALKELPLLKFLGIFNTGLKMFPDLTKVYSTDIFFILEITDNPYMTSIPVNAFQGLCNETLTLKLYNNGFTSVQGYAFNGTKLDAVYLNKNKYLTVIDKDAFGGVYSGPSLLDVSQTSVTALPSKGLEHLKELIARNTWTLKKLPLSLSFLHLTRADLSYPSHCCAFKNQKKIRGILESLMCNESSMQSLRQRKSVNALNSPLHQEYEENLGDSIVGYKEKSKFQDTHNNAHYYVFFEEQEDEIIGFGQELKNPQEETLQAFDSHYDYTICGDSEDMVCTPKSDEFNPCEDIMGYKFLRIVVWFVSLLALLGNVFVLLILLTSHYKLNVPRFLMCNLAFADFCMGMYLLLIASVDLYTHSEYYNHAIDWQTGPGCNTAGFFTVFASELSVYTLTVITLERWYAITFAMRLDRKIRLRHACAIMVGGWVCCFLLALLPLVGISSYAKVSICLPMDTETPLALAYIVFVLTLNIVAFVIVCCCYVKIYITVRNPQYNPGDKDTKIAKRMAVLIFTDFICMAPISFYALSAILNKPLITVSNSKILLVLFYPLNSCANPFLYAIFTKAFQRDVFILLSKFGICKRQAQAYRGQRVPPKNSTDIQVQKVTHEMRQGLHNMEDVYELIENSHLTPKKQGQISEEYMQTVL
Nuclear receptor subfamily 1 group I member 3 (Homo sapiens), sequence (Q14994 whole entry, looked up): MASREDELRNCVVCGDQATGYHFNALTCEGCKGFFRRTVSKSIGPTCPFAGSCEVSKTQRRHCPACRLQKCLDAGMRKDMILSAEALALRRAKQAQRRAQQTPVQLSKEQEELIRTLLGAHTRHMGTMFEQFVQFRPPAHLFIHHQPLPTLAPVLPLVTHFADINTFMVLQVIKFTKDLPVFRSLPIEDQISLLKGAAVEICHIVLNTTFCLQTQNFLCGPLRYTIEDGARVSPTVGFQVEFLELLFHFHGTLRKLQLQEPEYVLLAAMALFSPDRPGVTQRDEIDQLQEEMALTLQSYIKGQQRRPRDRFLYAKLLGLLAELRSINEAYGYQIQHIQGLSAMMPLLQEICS

Structure (SMILES) | Potency [1] | Potency [2] | Potency [3] | Potency [4] | Potency [5] | Potency [6] | Potency [7] | Potency [8] | Potency [9] | Potency [10] | Potency [11] | Potency [12] | Potency [13] | Potency [14] | Potency [15] | Potency [16] | Potency [17] | Potency [18] | activity change, positive = activation [19] [%] | Potency [20]
CCN(CC)c1ccc(N=Nc2ccccc2)cc1 | inactive | 13.7 µM (active) | inactive | 113 µM (active) | inactive | 49 µM (active) | inactive | inactive | inactive | inactive | – | – | – | – | – | – | – | – | – | –
O=[N+]([O-])c1ccc(CO)cc1 | – | – | – | inactive | – | inactive | inactive | – | inactive | inactive | inactive | inactive | inactive | inactive | inactive | – | – | – | – | –
Cc1cc(F)ccc1-c1cc(N2CC[C@@H](O)[C@H]2CO)ncc1N(C)C(=O)C(C)(C)c1cc(C(F)(F)F)cc(C(F)(F)F)c1 | inactive | inactive | inactive | 70.2 µM (active) | – | 17.1 µM (active) | inactive | 43 µM (active) | 43 µM (active) | 38.3 µM (active) | – | – | 39.5 µM (active) | – | 30.4 µM (active) | – | – | – | – | –
c1ccc(-c2ccccc2-c2ccccc2)cc1 | inactive | 27.3 µM (active) | – | – | inactive | inactive | inactive | inactive | inactive | inactive | – | – | – | – | inactive | inactive | – | – | – | –
CSc1ccc(O)cc1C | inactive | – | – | – | inactive | – | inactive | inactive | inactive | inactive | – | – | 113 µM (active) | – | – | inactive | inactive | inactive | -0.368 | –
CC(C=O)c1ccccc1 (stereo not given) | – | – | – | inactive | inactive | – | inactive | inactive | inactive | inactive | inactive | – | inactive | inactive | inactive | inactive | – | – | – | –
CC1(C)[C@H]2CC[C@]1(C)C(=O)C2 | inactive | – | inactive | inactive | inactive | inactive | inactive | inactive | inactive | inactive | – | – | inactive | inactive | inactive | inactive | inactive | inactive | 6.28 | inactive
NC(=O)c1ccccc1Cl | inactive | inactive | – | inactive | – | inactive | inactive | inactive | inactive | inactive | – | – | inactive | inactive | – | inactive | – | inactive | 3.13 | inactive
C=Cc1ccncc1 | inactive | – | inactive | inactive | – | inactive | inactive | inactive | – | inactive | – | inactive | inactive | inactive | – | inactive | inactive | inactive | 4.99 | –
c1ccc2c(c1)-c1ccc3ccc4cccc5cc-2c1c3c45 | inactive | 11.9 µM (active) | inactive | inactive | – | inactive | – | inactive | – | inactive | – | inactive | inactive | – | inactive | – | – | – | – | –
Clc1ccc2c(Cl)ccnc2c1 | inactive | inactive | inactive | inactive | inactive | inactive | inactive | inactive | – | inactive | – | inactive | – | inactive | inactive | inactive | inactive | inactive | 1.29 | –
Clc1cccc(Cl)n1 | inactive | inactive | – | – | inactive | inactive | inactive | inactive | inactive | inactive | – | inactive | – | inactive | inactive | inactive | inactive | inactive | 0.024 | –
CC(CC(C)(C)C)CC(C)(C)CC(C)(C)C (stereo not given) | inactive | inactive | inactive | – | inactive | inactive | inactive | – | – | inactive | – | inactive | – | inactive | – | inactive | – | – | – | –
CC(O)(c1ccc(Cl)cc1)c1ccc(Cl)cc1 | inactive | 15.4 µM (active) | – | 56.6 µM (active) | – | 24.5 µM (active) | inactive | inactive | 49 µM (active) | – | – | – | – | – | 38.9 µM (active) | – | – | 61.1 µM (active) | -43.9 | inactive
COc1cc([C@@H]2c3cc4c(cc3[C@@H](O[C@@H]3O[C@@H]5CO[C@@H](C)O[C@H]5[C@H](O)[C@H]3O)[C@H]3COC(=O)[C@H]23)OCO4)cc(OC)c1O | – | – | – | – | inactive | 0.861 µM (active) | inactive | inactive | inactive | inactive | inactive | – | – | – | – | – | inactive | 3.81 µM (active) | -61.8 | –
